Source: PubChem BioAssay
hERG WT inh – inhibitors of human wildtype KCNH2 potassium channel; U2OS, BacMam KCNH2, thallium flux FluxOr; active compounds read low; activity change, % at 1.84 µM; hit rate 0.37% among 340,000;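 active = maximum activity change below -70%; inconclusive = maximum activity change between -70% and -50%; inactive = maximum activity change above -50%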; also: % is scaled to controls: 0 for no effect and ±100 for the full control effect
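U2OS cells were transduced with wild-type KCNH2 virus (2.03 x 10^8 / mL) for 4 h at room temperature, then cultured overnight at 37 C. Thallium flux was read with FluxOr dye. Rate constants were normalized to DMSO controls.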
KCNH2 3.1 inh – inhibitors of human KCNH2 3.1 potassium channel isoform | U2OS KCNH2 3.1, thallium flux FluxOr; active compounds read low | hit rate 0.95% among 340,000 | AID 720553 | activity change, % (tested at about 1.8 µM);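 active = maximum activity change below -70%; inconclusive = maximum activity change from -70% to -50%; inactive = maximum activity change above -50%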;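 also: thallium influx rate constant from kinetic fluorescence after stimulation buffer; % is scaled to controls: 0 for no effect and ±100 for the full control effect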
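Channel expression came from 3.1 mutant virus (1.77 x 10^8 /mL) applied to suspended U2OS cells for 4 h. Flux was tracked with FluxOr dye plus Red40 quencher, and kinetic rate constants normalized to controls.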
TRPV1 potentiator – human TRPV1 potentiation; TRPV1-expressing cells, Fluo-8 calcium influx, capsaicin EC20 potentiation; AID 540277; potentiation, % at 8.33 µM; Q8NER1; hit rate 0.02% among 320,000; in the data active = potentiation above about 80%; inconclusive = between about 30% and that limit; also: 0% is about no effect
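Fluo-8 calcium influx in TRPV1-expressing cells, kinetic read (ex 480/em 520 nm). Compound added and read 3 min for agonist activity, followed by capsaicin at EC20 final and 2 min further read for enhancement.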
TRPV1 ag – activates the human vanilloid receptor TRPV1. AID 540275. hit rate 0.19% among 320,000. activation, % at 8.33 µM. TRPV1-expressing cells, Fluo-8 calcium influx, agonist mode; in the data active = activation above about 80%; inconclusive = between about 30% and that limit; also: 0% is about no effect
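TRPV1-expressing cells were cultured overnight at 35.5C and loaded with Fluo-8 calcium dye for 40 to 90 min at room temperature. After a 10 s baseline, compound was added and calcium influx was read kinetically for 3 min (ex 480/em 520 nm).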
p53 reactivation – restores transcriptional activity of mutant p53. hit rate 0.063% among 320,000. H1299 p53-A138V BP100-luciferase reporter, luminescence, 24 h. AID 504706. Potency, µM (highest dose often 92.2 µM), without a hit: at the top dose activity change, positive = activation, hits mostly activators; active = well fitted activation curve with a large enough effect; inconclusive = small, poorly fitted or top-dose-only effect; inactive = no such curve, though single readings can be large or run the other way; also: potency is read from the fitted curve at half-maximal effect; % of control where 0% means no effect; nearly all actives have a fitted effect of over 45% in size
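p53-null H1299 cells stably carrying temperature-sensitive p53-A138V and a BP100-luciferase reporter were pinned with compounds (4-point, 1:5 series) and held 24 hrs at 37 deg C. Luminescence was read 10 min after detection reagent.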
ClpP mod – qHTS Assay for Activators of ClpP; Potency, µM (doses to about 57.5 µM), for the others: at the top dose activity change, negative = active; purified B. subtilis ClpP, FRET peptide cleavage, 20 min; ATP-dependent Clp protease proteolytic subunit (Bacillus subtilis (strain 168)), P80244; hit rate 1.9% among 340,000; active = well fitted falling curve with a large enough effect; inconclusive = small, poorly fitted or top-dose-only effect; inactive = no such curve, though single readings can be large or run the other way; also: potency is read from the fitted curve at half-maximal effect; the source files actives as falling curves though it sought activators and does not explain the sign; nearly all actives have a fitted effect of over 65% in size
Target sequence (P80244 whole entry, looked up): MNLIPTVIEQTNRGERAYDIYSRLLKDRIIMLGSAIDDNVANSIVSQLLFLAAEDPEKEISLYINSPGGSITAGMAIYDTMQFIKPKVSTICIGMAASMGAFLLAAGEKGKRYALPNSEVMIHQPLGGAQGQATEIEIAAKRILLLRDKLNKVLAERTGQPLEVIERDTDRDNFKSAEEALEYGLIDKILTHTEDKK
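Buffer: 100 mM Tris/HCl pH8, 100 mM KCl, 0.05% low protease BSA, 2.5% glycerol, 0.01% Tween-20. ClpP 10 microg/mL final; 20 min RT; delta FRET normalized to ADEP and DMSO controls.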
Starred values were filed as active, the others as inactive; ? = inconclusive; / = not tested or not shown. Most compounds without a hit are left out; they make up all but 2.6% or so of the library.

SMILES	hERG WT inh	KCNH2 3.1 inh	TRPV1 potentiator	TRPV1 ag	p53 reactivation	ClpP mod
CC(=O)O/N=C(/C)c1ncc(C(F)(F)F)cc1N1CCOCC1	-2	-9	-3	0	-2%	14µM*
COc1ccc2oc(C(=O)OCC(=O)Nc3ccc(N4CCOCC4)cc3)c(C)c2c1	-12	0	7	-2	9%	32µM*
COc1ccc(OC)c(/C=C/C(=O)N(C)CC(=O)Nc2ccc(C)cc2)c1	10	3	4	4	-5%	28µM*
CCOc1ccccc1NC(=O)Cn1nnc(C(=O)Nc2ccc(C)cc2)c1N	-127*	-7	20	-1	4%	-16%
Cc1c(NC(=S)NC(=O)c2cccc3ccccc23)cccc1C(=O)O	-1	-12	19	1	2%	1%
C#CCOc1ccc(/C=C2\SC(=S)N(Cc3cccnc3)C2=O)cc1	0	4	1	4	35µM*	3%
COc1ccc(-c2ccc(OC)c([C@H]3[C@H]4C=CC[C@@H](C)[C@@H]4C(=O)N3Cc3ccccc3)c2)cc1C	/	/	-13	27	8%	-6%
Cc1cc[n+](CCC2CCCCC2)cc1	/	/	/	/	/	-1%
O=C(CSc1nnc(-c2ccco2)n1Cc1ccccc1)c1ccccc1	5	-9	-8	?	17%	-3%
N#Cc1nc(-c2ccc(COc3ccccc3)o2)oc1NCc1ccccc1	/	/	/	/	/	20µM*
COc1ccc(S(=O)(=O)N(CC(=O)N/N=C/c2cccs2)c2ccc(C)cc2)cc1OC	2	-20	5	-2	-10%	0%
Cc1ccc(S(=O)(=O)NCC(=O)OCC(=O)Nc2cccc(S(=O)(=O)NC3=NCCCCC3)c2)cc1	-20	-1	?	1	-1%	25µM*
Cc1ccc(C2CCN(C(=O)Nc3ccc(F)cc3)C2)cc1 (stereo not drawn)	3	16	1	83*	17%	/
COc1ccc(CN2CCC(C(=O)c3ccc(F)cc3)CC2)cc1	-7	-73*	-17	21	/	-1%
CCc1nc(Nc2ccc(F)cc2)c2oc3ccccc3c2n1	13	4	5	?	5%	-18%
CN1CCN(C(=O)C[C@@H]2CC[C@@H]3[C@H](COC[C@@H](O)CN3Cc3cccc(Cl)c3)O2)CC1	/	/	/	/	/	1%
Cn1c2c(c(=O)n(C)c1=O)C(c1ccccc1Cl)C(C#N)=C(N)O2 (stereo not drawn)	0	-105*	14	-2	0%	4%
COc1cccc(/C=N/n2c(N)c(S(=O)(=O)c3cccs3)c3nc4ccccc4nc32)c1OC	-20	-16	4	-3	-16%	2.8µM*
COCC(C)n1c(SCC(=O)N2CCc3ccccc3C2)nc2ccccc2c1=O (stereo not drawn)	-1	-1	4	?	-12%	13µM*
CC(C)CNC(=O)C1CCN(c2ccc(S(=O)(=O)N3CCOCC3)cc2Cl)CC1	-8	13	-40	-2	-3%	-1%
CN(C)S(=O)(=O)c1cccc(NC(=O)c2ccccc2OCc2ccc(F)cc2)c1	1	-19	6	5	2%	20µM*
COc1ccc(N2CCN(C(=O)c3ccc(COc4ccc([N+](=O)[O-])cc4)o3)CC2)cc1	5	-21	8	3	/	1%
O=C(CN1C(=O)C2(SCC(=O)N2c2ccc(F)cc2)c2ccccc21)NCCc1ccccc1 (stereo not drawn)	/	/	/	/	/	-1%
Cc1cccn2c(=O)c(C=Nc3ccc(Cl)cc3)c(NCCO)nc12	-1	4	2	-1	-5%	28µM*
CC(C)CC(=O)Nc1ccc(C(=O)Cn2nc(C(=O)O)c3ccccc3c2=O)cc1	8	-26	-3	1	-2%	28µM*
SMILES	hERG WT inh	KCNH2 3.1 inh	TRPV1 potentiator	TRPV1 ag	p53 reactivation	ClpP mod
O=C1NC(=O)c2cc(NC(=O)C3CCCCC3)ccc21	3	-15	3	2	2%	25µM*
Cc1ccc(CSCCNC(=O)c2ccc(N(C)S(=O)(=O)c3ccccc3)cc2)cc1	1	-27	-10	5	4%	-1%
CN(/N=C/c1cc([N+](=O)[O-])ccc1O)c1ccccc1	3	0	10	-1	14%	-1%
COCCOC(=O)C(C#N)c1nc2ccccc2nc1N1CCN(Cc2ccccc2)CC1 (stereo not drawn)	-11	-88*	23	15	0%	-28%
Cc1ccc(S(=O)(=O)N2CCC(C(=O)Nc3ccc(C)c(Cl)c3)CC2)cc1	/	/	/	/	/	-5%
O=C1CCN(CCc2ccccc2)CCN1[C@H](CO)c1ccccc1	-5	4	-13	-1	6%	-2%
O=C(NCc1ccccc1)Nc1cccn(Cc2cccc(F)c2)c1=O	-2	-11	-6	?	?	35µM*
Cc1ccccc1-c1nc(SCC(=O)NCC2CCCO2)c2c(=O)n(C)c(=O)n(C)c2n1 (stereo not drawn)	/	/	/	/	/	-2%
COc1cccc(-c2nnc(NC(=O)C3CCCCC3)o2)c1	-20	-84*	2	0	-1%	-18%
Cc1nn(-c2ccccc2)c2sc(C(=O)NCCN3CCOCC3)cc12	-5	-14	-8	21	-33%	28µM*
Cc1nn(-c2ccc(F)cc2F)c2c1-c1nc(N3CCCC3)ncc1CC2	2	-5	-1	6	-8%	32µM*
COC(=O)C1Cc2c([nH]c3ccccc23)CN1 (stereo not drawn)	3	-1	-29	2	6%	32µM*
Cc1ccc2oc3c(c(=O)c2c1)C1(C(=O)N(C)c2ccccc21)N(CCCO)C3=O (stereo not drawn)	/	/	/	/	/	-1%
Cc1cccc(C)c1NC(=O)CN(c1c(C)cccc1C)S(C)(=O)=O	2	-7	/	/	/	-1%
CC(=O)c1ccc(S(=O)(=O)Nc2ccc(-c3ccc(N4CCCCC4)nn3)cc2)cc1	/	/	/	/	/	-1%
CCOc1ccc(/C=N/n2c(SC)nnc(C(C)(C)C)c2=O)cc1	-80*	-3	-17	26	-9%	2%
CCc1nc2oc(C(=O)c3ccccc3)c(N)c2c2c1COC(C)(C)C2	-3	-1	23	-1	3%	-5%
CN(CCOc1ccc(Br)cc1)CC(O)COc1ccc(C#N)cc1 (stereo not drawn)	-113*	-120*	-15	12	-2%	2%
